SMILES strings stand for the structures. Screen size: about 48,000 compounds; about 13,000 (27%) showed an effect of 50% or more. This is one part of the list.

The experiment relates to Wolbachia pipientis. Description: Anti-Wolbachia Cell-Based Screen. In kind it is functional. Further details: scale not given: in the data most compounds retested in dose-response had high values. As to conditions: 5 µM.
Consider `CCc1ccc(CCC(=O)NCc2nnc[nH]2)cc1`, for which the “Percent Effect” value is 9.868%.
For the molecule `Cc1cc(C)n(CC2CN(Cc3nc(C)c(C)o3)CCO2)n1` (stereo not given), the “Percent Effect” value is listed as 127.2%.
In the case of `CCCn1nnnc1CSc1nccn1C`, the “Percent Effect” value is given as 1.571%.
Turning to `COc1c(CNC2(c3noc(C)n3)CCC2)c(C(C)C)nn1C.Cl`, the “Percent Effect” value turned out to be -8.281%.
Regarding `CC(C)NC[C@H]1COCc2nc3cccnc3n21`, the “Percent Effect” value is on record as -0.2965%.
For `Cc1cc(C(O)CCNC(=O)COc2ccccc2F)c(C)o1` (stereo not given), the “Percent Effect” value was 1.741%.
Regarding `COCCC(=O)N1CCOCC2(CCN(Cc3cccs3)C2)C1.O=C(O)C(F)(F)F` (stereo not given), the “Percent Effect” value came to 93.92%.
As to `O=C(O)C(F)(F)F.O=C([C@H]1CN(Cc2ccc(F)cc2)C[C@H]2OCC[C@@H]12)N1CCCO1`, the “Percent Effect” value is given as 1.984%.
Regarding `CCc1nsc(N2CCc3sccc3C2)n1`, the “Percent Effect” value is listed as 12.97%.
For `Cc1cnn(C(C)C2CC2)c1NC(=O)c1cnccn1` (stereo not given), the “Percent Effect” value stood at 2.38%.
Consider `COc1c(C(=O)N2CCC(CSc3ccccc3)C2)c(C)nn1C` (stereo not given), for which the “Percent Effect” value is reported as 13.6%.
Consider `CC(C)(C)OC(=O)NCCC(=O)NCC(O)c1cccc(F)c1` (stereo not given), for which the “Percent Effect” value is reported as -4.021%.
Take `O=C(CCNC(=O)c1ccccc1N1CCOCC1)NC1CCCC1`: the “Percent Effect” value is listed as 3.858%.
On to `O=C(c1noc2c1CCCC2)N1CCCC(c2nccs2)C1` (stereo not given), for which the “Percent Effect” value is 6.202%.
Regarding `Cc1oc(C(=O)Nc2ccccc2F)cc1S(N)(=O)=O`, the “Percent Effect” value was found to be 99.25%.
In the case of `Cc1cc(-c2cnn(CCNC(=O)CCn3cccn3)c2C2CC2)on1`, the “Percent Effect” value is listed as 139.3%.
As for `CC(C)c1ncncc1C(=O)N1CCN(Cc2cscn2)CC1`, the “Percent Effect” value is -5.142%.
Turning to `COc1ccc(NC(C)C(=O)N2CCN(c3ccccc3)CC2)cn1` (stereo not given), the “Percent Effect” value is 11.01%.
Regarding `CN1CCOC(CNCc2cnc(C(C)(C)C)s2)C1` (stereo not given), the “Percent Effect” value amounted to 83.62%.
Consider `Cc1nc(CN2CCCN(c3nccs3)CC2)no1`, for which the “Percent Effect” value is 78.71%.
Take `O=C(CSCCN1CCOCC1)N1CCc2ccccc2C1`: the “Percent Effect” value came out at 125%.
Next, `Cc1nc(CN2CCc3ncnc(C4CC4)c3CC2)cs1.O=C(O)C(F)(F)F`: -1.319%; `CNC(=O)[C@@]12CCO[C@@H]1CCN(S(=O)(=O)c1ccc(C)cc1)C2`: 8.759%; `Cc1ccc(S(=O)(=O)N2CCN(CCCn3ccnc3)CC2)cc1`: -7.959%.
In the case of `COCCN1C(=O)CCC12CCCN(c1ncc(F)cn1)CC2` (stereo not given), the “Percent Effect” value was -9.893%.
Take `O=S(=O)(c1ccccc1)N1C[C@@H]2COC[C@]2(COCC2CC2)C1`: the “Percent Effect” value was 4.427%.
For `COc1ccccc1C(O)CNCc1c(C(C)C)nn(C)c1N(C)C` (stereo not given), the “Percent Effect” value amounted to 2.712%.
In the case of `Cc1csc(N2CCN(C(=O)Cc3ccc(C)s3)CC2)n1`, the “Percent Effect” value was determined as 9.508%.
`Cc1nsc(NC2CCOC3(CCCCC3)C2)n1` (stereo not given): the “Percent Effect” value was found to be -0.6251%.
To `COc1ccc(N2CCC(N(C)C(=O)C(C)SC)CC2)cc1` (stereo not given) belongs 1.657%.
Regarding `CN(Cc1ccsc1)C(=O)Cn1c(CS(C)(=O)=O)nc2ccccc21`, the “Percent Effect” value stood at 150.1%.
As to `CN1CCN(Cc2ccccc2CNC(=O)c2ccc(Cl)cc2F)CC1`, the “Percent Effect” value came to -10.17%.
On to `Cn1cccc1C(=O)N1CCC2(CC1)CN(c1ccccn1)CCO2.O=C(O)C(F)(F)F`, for which the “Percent Effect” value is given as -8.251%.
For the molecule `CN(CC(=O)N1CCC(Oc2ccc(C(F)(F)F)cn2)CC1)S(C)(=O)=O`, the “Percent Effect” value amounted to 103.2%.
As for `c1coc(CN2CC[C@@H]3O[C@@H](COCC4CCOCC4)CC[C@@H]32)c1`, the “Percent Effect” value came to 95.89%.
To `CC(=O)NCC(=O)N1Cc2nccn2CC(CN2CCCC2=O)C1` (stereo not given) belongs 14.08%; to `CCCS(=O)(=O)N1CC(=O)N(CCCc2ccccc2)CC(O)C1` (stereo not given), 106.2%; to `Cc1cnn(CC2CCCN2c2ccc(C#N)cn2)c1` (stereo not given), 16.4%.
Turning to `O=S(=O)(Nc1ccc(N2CCOCC2)cn1)c1cccc(F)c1`, the “Percent Effect” value came to 2.193%.
Regarding `CCCc1noc(CN2CCC(C(=O)Nc3cnn(CC)c3)CC2)n1`, the “Percent Effect” value came out at 112.1%.
Regarding `CCn1cc2c(n1)CN(Cc1sccc1C)CC2COCC1CC1.O=C(O)C(F)(F)F` (stereo not given), the “Percent Effect” value was 6.988%.
Take `CC(=O)NC1Cc2ccc(S(=O)(=O)NCCNc3ccccn3)cc2C1` (stereo not given): the “Percent Effect” value is listed as 74.28%.
Take `CCOCc1cncc2c1CCN(S(=O)(=O)c1ccccc1)C2`: the “Percent Effect” value was -7.612%.
Turning to `COc1ncc(C(=O)NCc2ccc(Br)cc2)cn1`, the “Percent Effect” value was 4.726%.
Consider `COc1cc(C)c(CN2CCC3(CC2)[C@H](O)C[C@@H]3OCCN)cc1C`, for which the “Percent Effect” value came out at 3.65%.
To `Cc1cc(C)cc(Nc2nc(C)cc(=O)n2CC(=O)NC(C)C)c1` belongs 102.2%; to `FC(F)(F)CCc1ccnc(N2CCN(Cc3ccccn3)CC2)n1`, 5.215%; to `CS(=O)(=O)c1ccc(CNCC2CCN(CCO)CC2)cc1`, -3.753%.
`Cc1ccsc1C(=O)NC1CCS(=O)(=O)c2ccccc21` (stereo not given): the “Percent Effect” value is listed as 9%.
To `NC(=O)N1CCCC(C(=O)Nc2cccc(Cl)c2)C1` (stereo not given) belongs 3.636%; to `COc1ccc(-c2nnc(C(C)N3CCOC(C)(C)C3)o2)cc1` (stereo not given), -4.024%; to `Cc1nn(C)c(C)c1OCC(=O)NCC(O)c1ccsc1` (stereo not given), 4.904%.
To `O=C1NCCCN1Cc1nc(-c2ccc(N3CCCCC3)cc2)no1` belongs -15.88%.
For `CC(C)c1cc(N[C@H](C(N)=O)C(C)C)n2nccc2n1`, the “Percent Effect” value is reported as -22.97%.
To `c1ccc2c3c([nH]c2c1)C(c1nn[nH]n1)CCC3` (stereo not given) belongs 118.9%; to `CCC[C@@H]1CN(C(=O)c2c(F)ccc(OC)c2F)C[C@H]1C(=O)O`, -8.772%.
`CN(C)C(=O)CNC(=O)c1cc(Br)c2c(c1)OCCO2`: the “Percent Effect” value is given as -3.612%.
On to `CCN(CC)C(=O)Nc1cc2c(cc1SC)OCCO2`, for which the “Percent Effect” value was 7.32%.
As for `CC(C)NC(=O)NC(C)c1ccc(-c2ccncc2)cc1` (stereo not given), the “Percent Effect” value worked out at -5.821%.
As to `CC(=O)Nc1ccc2nc(CN(C)Cc3noc(C)n3)ccc2c1`, the “Percent Effect” value was 88.54%.
As to `COc1ccnc(N2CCN(C(=O)c3cnn(C)c3C3CC3)CC2)n1`, the “Percent Effect” value is 4.417%.
Consider `COc1ccc(C(C)N2CCN(Cc3nccn3C)CC2)cc1Cl` (stereo not given), for which the “Percent Effect” value is on record as -0.7599%.
Next, `Cc1cccc2c1OCCCC2NCc1nnc2n1CCCCC2` (stereo not given): -7.858%; `O=C1NC[C@@]2(C(=O)O)CN(Cc3cccc(OC4CCCC4)c3)C[C@@H]12`: -26.72%.
Consider `c1cnc(N2CC3(CCN(C4CCOC4)CC3)c3ccccc32)nc1` (stereo not given), for which the “Percent Effect” value is 13%.

The record behind these values is ChEMBL document CHEMBL3988442, “University of Dundee, Small-Polar-MMV Screening Library” (2021).
